Source: PubChem BioAssay AID1159580 (chemical genetic matrix, 2015)
Out of some 5,500 compounds screened, about 2,000 (36%) were called active. Another 18% or so got no clear call; they are omitted. Rule as the data show it: active = normalized growth mostly below about 0.91 (no sharp cut-off); inconclusive = no clear call, values can overlap the other calls; inactive = mostly above about 0.92. The list shows a part of the results.

Experiment: chemical genetic growth profiling, strain panel (AID 1159580);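 also: tested at 20 µM; growth read once vehicle control cultures reached saturation at 30 °C; 1 = growth at the plate median or of vehicle wells; lower values mean less growth of the strain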
Conditions: S. cerevisiae deletion strains, growth OD

Measured: normalized growth

C[C@@](Cc1ccc(O)c(O)c1)(NN)C(=O)O
inactive: locus YAL040C, strain CLN3, stronger effect = lower value 1.01 | locus YCL061C, strain MRC1 (second series), stronger effect = lower value 1 | locus YDR363W, strain ESC2, stronger effect = lower value 1.02 | locus YER002W, strain NOP16, stronger effect = lower value 1.06 | locus YMR307W, strain GAS1, stronger effect = lower value 0.997 | locus YNL175C, strain NOP13, stronger effect = lower value 1.04 | locus YNL197C, strain WHI3, stronger effect = lower value 0.993 | locus YNL224C, strain SQS1, stronger effect = lower value 1.02 | locus YOR083W, strain WHI5 (second series), stronger effect = lower value 0.978

CCOC(=O)C(C)(N)Cc1ccc(O)c(O)c1 (centres undefined)
active: locus YOR106W, strain vam3, stronger effect = lower value 0.859
inactive: locus YAL021C, strain ccr4, stronger effect = lower value 0.967 | locus YAL026C, strain drs2, stronger effect = lower value 0.958 | locus YAL030W, strain snc1, stronger effect = lower value 0.965 | locus YBL061C, strain skt5, stronger effect = lower value 0.965 | locus YBR009C, strain hhf1, stronger effect = lower value 0.984 | locus YBR023C, strain chs3, stronger effect = lower value 0.981 | locus YBR171W, strain sec66, stronger effect = lower value 0.967 | locus YBR231C, strain swc5, stronger effect = lower value 0.992 | locus YBR279W, strain paf1, stronger effect = lower value 0.993 | locus YCL011C, strain gbp2, stronger effect = lower value 0.983 | locus YCL016C, strain dcc1, stronger effect = lower value 0.971 | locus YCL061C, strain MRC1, stronger effect = lower value 0.965 | locus YCL069W, strain vba3, stronger effect = lower value 0.989 | locus YCR088W, strain abp1, stronger effect = lower value 0.995 | locus YDL005C, strain med2, stronger effect = lower value 0.986 | locus YDL040C, strain nat1, stronger effect = lower value 0.993 | locus YDR001C, strain nth1, stronger effect = lower value 0.982 | locus YDR069C, strain doa4, stronger effect = lower value 0.944 | locus YDR137W, strain rgp1, stronger effect = lower value 0.956 | locus YDR159W, strain sac3, stronger effect = lower value 0.953 | locus YDR195W, strain ref2 0.985 | locus YDR297W, strain sur2, stronger effect = lower value 0.974 | locus YDR334W, strain swr1, stronger effect = lower value 0.921 | locus YDR335W, strain msn5, stronger effect = lower value 0.971 | locus YDR392W, strain spt3, stronger effect = lower value 0.964 | locus YEL003W, strain gim4, stronger effect = lower value 0.98 | locus YEL037C, strain rad23, stronger effect = lower value 0.983 | locus YEL061C, strain CIN8 (second series), stronger effect = lower value 0.988 | locus YER015W, strain faa2, stronger effect = lower value 0.952 | locus YER016W, strain bim1, stronger effect = lower value 0.992 | locus YER111C, strain swi4, stronger effect = lower value 0.968 | locus YER155C, strain BEM2 (second series), stronger effect = lower value 0.977 | locus YFR010W, strain ubp6, stronger effect = lower value 0.976 | locus YGL167C, strain pmr1, stronger effect = lower value 0.946 | locus YGL173C, strain kem1, stronger effect = lower value 0.945 | locus YGL227W, strain vid30, stronger effect = lower value 0.983 | locus YGL240W, strain doc1, stronger effect = lower value 0.958 | locus YGL253W, strain hxk2, stronger effect = lower value 0.978 | locus YHR013C, strain ard1, stronger effect = lower value 0.951 | locus YHR027C, strain rpn1, stronger effect = lower value 0.947 | locus YHR030C, strain SLT2, stronger effect = lower value 1.08 | locus YHR079C, strain IRE1, stronger effect = lower value 1.08 | locus YHR142W, strain chs7, stronger effect = lower value 0.989 | locus YJL092W, strain hpr5, stronger effect = lower value 0.978 | locus YJL095W, strain BCK1 (second series), stronger effect = lower value 0.973 | locus YJL095W, strain BCK1, stronger effect = lower value 1.02 | locus YJL115W, strain asf1, stronger effect = lower value 0.95 | locus YJL129C, strain trk1, stronger effect = lower value 0.994 | locus YJL154C, strain vps35, stronger effect = lower value 0.986 | locus YJL164C, strain tpk1, stronger effect = lower value 0.963 | locus YJL166W, strain qcr8, stronger effect = lower value 0.985 | locus YJL187C, strain SWE1, stronger effect = lower value 0.977 | locus YJR066W, strain TOR1, stronger effect = lower value 1 | locus YKL160W, strain elf1, stronger effect = lower value 0.987 | locus YKR026C, strain gcn3, stronger effect = lower value 0.971 | locus YKR091W, strain srl3, stronger effect = lower value 0.998 | locus YLL001W, strain dnm1, stronger effect = lower value 0.974 | locus YLL026W, stronger effect = lower value 0.971 | locus YLL041C, strain sdh2, stronger effect = lower value 0.962 | locus YLR027C, strain aat2, stronger effect = lower value 0.962 | locus YLR113W, strain HOG1, stronger effect = lower value 1 | locus YLR221C, strain rsa3, stronger effect = lower value 0.976 | locus YLR258W, strain gsy2, stronger effect = lower value 0.986 | locus YLR262C, strain YPT6 (second series), stronger effect = lower value 0.881 | locus YLR320W, strain mms22, stronger effect = lower value 0.988 | locus YLR342W, strain FKS1, stronger effect = lower value 0.977 | locus YLR357W, strain rsc2, stronger effect = lower value 0.969 | locus YLR370C, strain arc18, stronger effect = lower value 0.981 | locus YLR384C, strain iki3, stronger effect = lower value 0.958 | locus YML120C, strain ndi1, stronger effect = lower value 0.974 | locus YMR058W, strain fet3, stronger effect = lower value 0.946 | locus YMR125W, strain sto1, stronger effect = lower value 0.998 | locus YMR129W, stronger effect = lower value 0.997 | locus YMR205C, strain PFK2, stronger effect = lower value 0.971 | locus YMR231W, strain pep5, stronger effect = lower value 0.972 | locus YNL071W, strain lat1, stronger effect = lower value 1 | locus YNL183C, strain NPR1, stronger effect = lower value 0.987 | locus YNL209W, strain ssb2, stronger effect = lower value 0.961 | locus YNL248C, strain rpa49, stronger effect = lower value 0.984 | locus YNL322C, strain KRE1 (second series), stronger effect = lower value 0.979 | locus YNR049C, strain mso1, stronger effect = lower value 0.972 | locus YOR001W, strain rrp6, stronger effect = lower value 0.977 | locus YOR070C, strain gyp1, stronger effect = lower value 0.978 | locus YOR080W, strain dia2, stronger effect = lower value 0.982 | locus YOR083W, strain WHI5, stronger effect = lower value 0.983 | locus YOR231W, strain MKK1, stronger effect = lower value 1.06 | locus YOR265W, strain rbl2, stronger effect = lower value 0.969 | locus YOR270C, strain vph1, stronger effect = lower value 0.951 | locus YOR290C, strain snf2, stronger effect = lower value 0.946 | locus YPL051W, strain arl3, stronger effect = lower value 0.964 | locus YPL078C, strain atp4, stronger effect = lower value 0.984 | locus YPL106C, strain sse1, stronger effect = lower value 0.886 | locus YPL240C, strain hsp82, stronger effect = lower value 0.975 | locus YPL256C, strain CLN2, stronger effect = lower value 1.06
